ELG1 DNA repair: qHTS screen for small molecules that inhibit ELG1-dependent DNA repair in human embryonic kidney (HEK293T) cells expressing luciferase-tagged ELG1; HEK293T ELG1-luciferase reporter, luminescence, 16 h; DNA damage induced by 5-fluorouridine; Potency, µM (doses to about 46.1 µM), inactives show at the top dose activity change, negative = inhibition, actives largely listed as inhibitors; 330,000 tested, 2.3% active; AID 504467, 2011; further: on the % scale 0 is the no-effect control and ±100 the full control effect; nearly all actives have a fitted effect of over 55% in size
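Reporter activity after DNA damage by 5-fluorouridine is monitored. Compound-treated cells incubate 16 hr at 37 °C, then ONE-Glo is added for 30 min before luminescence reading.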
FLuc counter: qHTS profiling assay for firefly luciferase inhibitor/activator using purifed enzyme and Km concentrations of substrates (counterscreen for miR-21 project); Luciferin 4-monooxygenase (Photinus pyralis), P08659; purified FLuc, Km substrates, luminescence inhibition; Potency, µM (titrated, usually from 57.5 µM), without a hit: at the top dose activity change, negative = inhibition, hits mostly inhibitors; 360,000 tested, 6.9% active;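 further: plate controls were vehicle for no effect and reference inhibitor for full effect; nearly all actives have a fitted effect of over 55% in size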
Target sequence (P08659 whole entry, looked up): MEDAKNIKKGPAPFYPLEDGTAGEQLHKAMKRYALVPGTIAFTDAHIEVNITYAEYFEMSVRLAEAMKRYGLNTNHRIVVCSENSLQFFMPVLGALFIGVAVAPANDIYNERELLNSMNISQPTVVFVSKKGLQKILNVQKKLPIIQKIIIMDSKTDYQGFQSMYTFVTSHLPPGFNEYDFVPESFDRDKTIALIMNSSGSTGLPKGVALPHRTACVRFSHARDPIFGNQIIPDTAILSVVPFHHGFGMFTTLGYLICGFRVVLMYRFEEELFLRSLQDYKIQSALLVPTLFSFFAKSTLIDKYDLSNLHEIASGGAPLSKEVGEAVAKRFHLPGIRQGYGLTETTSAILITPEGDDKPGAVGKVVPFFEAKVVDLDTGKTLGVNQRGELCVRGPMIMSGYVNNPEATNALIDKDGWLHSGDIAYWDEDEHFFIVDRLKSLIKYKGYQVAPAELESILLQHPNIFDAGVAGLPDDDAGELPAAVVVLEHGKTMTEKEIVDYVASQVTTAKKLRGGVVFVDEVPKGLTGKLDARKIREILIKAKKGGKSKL
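Purified P. pyralis luciferase (10nM final) with 10uM D-luciferin and 10uM ATP (Km levels) in 50mM Tris acetate pH 7.5, 10mM Mg acetate, 0.01% Tween-20, 0.05% BSA; qHTS 6-point titration, ~60 µM downward; luminescence read.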
SMN2 splice enh: qHTS Assay for Enhancers of SMN2 Splice Variant Expression. Potency, µM (series often up to 46.1 µM), for the others: at the top dose activity change, positive = activation, actives largely listed as activators. HEK293 SMN2-luciferase splicing reporter, luminescence, 30-36 h. AID 1458, 2008. 210,000 tested, 2.8% active; further: % of control where 0% means no effect; nearly all actives have a fitted effect of over 55% in size
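HEK293 cells carry an SMN2 […]–luciferase reporter in which exon 7 inclusion puts luciferase in frame. Cells were plated 10-12 h before compound addition, then incubated 30-36 h at 37C. ONE-Glo luminescence was read; sodium butyrate at 4.5 mM final served as control.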
Rab9 prom act: qHTS Assay for Rab9 Promoter Activators; Huh7 Rab9 promoter-luciferase reporter, luminescence, 24 h; Potency, µM (top dose mostly 9.22 µM), inactives show at the highest dose activation, negative = inhibition, usual class: activators; 320,000 tested, 2.8% active; further: % of control where 0% means no effect; nearly all actives have a fitted effect of over 60% in size
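Luminescence read-out: Huh7 cells stably expressing Rab9-luciferase, treated 24 h with compound at 37 °C, then lysed with luciferase reagent for 10 min at ambient before reading.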
ELG1 genotoxic: qHTS screen for small molecules that induce genotoxicity in human embryonic kidney (HEK293T) cells expressing luciferase-tagged ELG1; HEK293T ELG1-luciferase reporter, luminescence, 16 h; AID 504466, 2011; 330,000 tested, 1.3% active; Potency, µM (highest dose often 46 µM), inactives show top-dose activity change, positive = activation, actives largely listed as activators; further: % of control where 0% means no effect; nearly all actives have a fitted effect of over 60% in size
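Luminescence read-out: rising ELG1-luciferase signal, reflecting elevated ELG1 protein under genetic stress, flags genotoxic compounds. Cells were treated for 16 hr at 37 °C before ONE-Glo detection.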
NPC1 promoter act: qHTS Assay for NPC1 Promoter Activators. Huh7 NPC1 promoter luciferase reporter, 24 h. Potency, µM (doses to about 9.22 µM), for inactives: at the top dose activation, most hits filed as activators. 320,000 tested, 2.4% active; further: % of control where 0% means no effect; nearly all actives have a fitted effect of over 60% in size
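In 1536-well qHTS, Huh7 cells harboring an NPC1 promoter–luciferase construct received compound for 24 h; activation was quantified by luminescence following luciferase reagent addition.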
* marks the source's active call; other numbers are inactive results; ? = inconclusive; . = no result shown; [ ] = dose if it differs, or a comment. Rows were chosen to be rich in hits. Some 9.3% of all compounds tested hit in one or more screens of this group. The call rests on the fitted dose curve; in most records, active means well fitted curve in the direction sought with a large enough effect; inconclusive means small, poorly fitted or top-dose-only effect, or another doubt; inactive means no such curve, though single readings can be large; an effect the other way counts as inactive or inconclusive. Potency means the concentration at half of the fitted maximal effect.

SMILES	ELG1 DNA repair	FLuc counter	SMN2 splice enh	Rab9 prom act	ELG1 genotoxic	NPC1 promoter act
O=C(CC(=O)c1cccc([N+](=O)[O-])c1)Nc1ccccc1Cl	0%	24µM*	-12%	12%	3%	16%
N#Cc1c(NC(=O)CCN2C(=O)c3ccccc3C2=O)oc(-c2ccccc2)c1-c1ccccc1	-14%	0%	4%	-2%	-5%	-3%
COc1ccc(-c2nc(CSCC(=O)NC3CC3)c(C)o2)cc1OC	2%	0%	.	0%	0%	0%
Cc1ccccc1Nc1ncnc2c1cnn2-c1ccccc1	?	17µM*	11µM*	?	8.2µM*	?
CCOC(=O)c1cc(C(=O)Nc2sc3c(c2C#N)CCCC3)nn1C	-1%	4.8µM*	.	?	7%	2%
CO/N=C/c1ccc(Oc2ccc(C)cc2)nc1	?	17µM*	-7%	20%	15%	18%
CSc1ccc(CCNC(=O)Cn2ncc3c(=O)oc4ccccc4c32)cc1	.	-2%	-9%	.	.	.
O=C(CSc1nc(-c2ccccc2)c(-c2ccccc2)o1)NC1CCS(=O)(=O)C1 (centres undefined)	23µM*	-10%	-20%	1%	0%	-3%
Cc1ccc(C(=O)/C=C/c2ccc3ncccc3c2)cc1	?	3.8µM*	.	13%	?	13%
O=C(CCN1CCCO1)NC1CCCc2c1cnn2-c1ccccc1F (centres undefined)	-1%	0%	.	2%	-1%	-2%
COc1cc(/C=N/NS(=O)(=O)c2ccc3ccccc3c2)ccc1OCc1ccc(C(=O)O)cc1	?	0.34µM*	.	2µM*	?	0.63µM*
O=C(OCC(=O)N1CCN(C(=O)c2ccco2)CC1)c1cc(-c2ccc(F)cc2)nc2ccccc12	23µM*	11µM*	-8%	-13%	-19%	-2%
C/C(=N\NC(=O)c1ccc2c(c1)OCO2)c1cccnc1	?	?	.	3.5µM*	?	?
CCOC(=O)c1ccc(NC(=O)c2ccc(C)c(S(=O)(=O)N3CCOCC3)c2)cc1	4.6µM*	-4%	-62%	-30%	-24%	-18%
O=C(COC(=O)Cc1ccccc1F)Nc1ccc2c(c1)OCCO2	29%	17µM*	7%	-1%	-2%	1%
CCNC(=O)C(=O)Nc1ccc2c(c1)N(S(=O)(=O)c1cccs1)CCC2	-22%	2%	.	-1%	-7%	-8%
COc1ccc(-c2cc3nc[nH]c(=O)c3s2)cc1	?	3.8µM*	13µM*	2.8µM*	4.1µM*	?
CCOC(=O)Nc1cc(C(=O)OC)ccc1C	?	-1%	19%	0%	10%	0%
Cc1ccc(Cl)cc1N1CCN(C(=O)c2ccc(NS(=O)(=O)c3c(C)noc3C)cc2)CC1	?	0%	-8%	2%	4%	1%
C=CCN([C@@H](CC(C)C)C(=O)OC)S(=O)(=O)N(CC=C)[C@@H](CC(C)C)C(=O)OC	18%	2%	.	-6%	-4%	0%
COC(=O)Nc1ccc(=O)n(Cc2c(Cl)cccc2Cl)c1	12%	5%	2%	1%	-1%	-2%
CCOc1ccc(CN(C)c2nc(-c3cccnc3)nc3ccccc23)cc1OC	18µM*	-8%	.	-2%	-35%	-3%
COc1cccc(OC)c1OCCCOc1ccc([N+](=O)[O-])cc1Cl	-9%	-3%	-31%	3%	-7%	5%
Cc1cc(NC(=O)COC(=O)c2ccccc2S(=O)(=O)N(C)c2ccccc2)no1	16%	4%	6.3µM*	8%	-14%	-11%
O=C(CSc1nc2ncc(Cl)cc2[nH]1)NCC(=O)Nc1ccc(F)c(F)c1F	-3%	6%	.	-3%	-6%	-1%
SMILES	ELG1 DNA repair	FLuc counter	SMN2 splice enh	Rab9 prom act	ELG1 genotoxic	NPC1 promoter act
CCCOc1ccc(-c2nc3ccccc3c(=O)o2)cc1	.	0.67µM*	16µM*	.	.	.
c1csc(-c2nnc3ccccn23)c1	-5%	-3%	0.0028µM*	2%	-1%	0%
CCOC(=O)C1=C(C)NC2=C(C(=O)CC(C)(C)C2)C1c1coc2ccccc2c1=O (centres undefined)	19%	1%	1%	-2%	0%	0%
O=C(OCC#CCSc1nnc(-c2ccc(Br)cc2)o1)c1cccs1	?	?	-45%	-2%	8%	-5%
CCN(CC)C(=O)CSC(=Nc1ccccc1F)NC#N	?	-2%	14µM*	4µM*	?	?
O=C(O)c1ccc2c(c1)S(=O)(=O)c1ccccc1C2=O	4%	2%	.	7%	0%	6%
CCOC(=O)N1CCN(C(=O)Nc2ccc(Cl)cc2)CC1	15%	-13%	2%	-3%	3%	0%
O=C(Nc1ccc(F)cc1F)c1ccc2c(c1)[nH]c(=O)n2Cc1ccc(F)cc1	?	0%	.	-5%	2%	-5%
c1ccc(Nc2nc(-c3ccncc3)cs2)cc1	?	?	?	4%	15%	0%
CCOC(=O)c1ccc(NC(=O)C(=O)NCc2ccccn2)cc1	19%	-12%	-3%	-2%	3%	4%
O=c1oc2cc(Cl)ccc2n1CSc1nc2ccccc2s1	?	8.5µM*	25%	?	15µM*	?
COc1ccc(Br)cc1C(=O)O	7%	-1%	9%	5%	3%	-2%
CSc1ccc(CN(C)C(=O)c2cc3ccccc3o2)cc1	27%	17µM*	.	-1%	8%	22%
O=c1c2c3c(sc2[nH]c(=S)n1Cc1ccco1)CCC3	-6%	-4%	.	0%	0%	2%
COc1cc(OC)cc(C(=O)N[C@H](C(=O)OCC(=O)Nc2sccc2C#N)C(C)C)c1	-5%	-7%	10%	1%	4%	-6%
C(=N\Nc1nncc2ccccc12)/c1ccccc1	?	0.54µM*	.	1.4µM*	?	1.1µM*
O=[N+]([O-])c1ccc(S(=O)(=O)Cc2ccccc2)c2nonc12	.	.	-6%[9.22 µM]	.	.	.
COc1cccc(Nc2nc(-c3cccs3)nc3ccccc23)c1	23µM*	?	-3%	-3%	-6%	0%
COc1ccccc1NC(=O)Nc1ccc(C)cn1	?	?	.	7%	6%	21%
COc1cc2c(cc1OC)CN(c1nc(CN3CCCCC3)nc3sc4c(c13)CCCC4)CC2	23µM*	-3%	-23%	-6%	-8%	0%
